Compound activity: PubChem, National Center for Advancing Translational Sciences (NCATS)
BAZ2B block: BAZ2B (human) inhibition | AlphaScreen BAZ2B-H3K14Ac peptide displacement | Potency, µM (doses to about 114 µM), usual class: inhibitors | 4.4% of 360,000 active; also: nearly all actives have a fitted effect of over 60% in size
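Protein-peptide AlphaScreen: BAZ2B 50 nM, b-H3K14Ac 50 nM, 1x PBS pH 7.4 + 0.01% Tween-20. Preincubation 30 min RT; cpd 30 min RT (top 110 uM); beads 20 min RT, light-protected.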
HP1b chromo inh: inhibitors of HP1-beta chromodomain binding to methylated histone tails | 0.56% of 390,000 active | AlphaScreen HP1-beta / biotin-H3K9me3 peptide binding | Potency, µM (titrated, usually from 114 µM), hits mostly inhibitors | AID 540317 | P83916; also: nearly all actives have a fitted effect of over 70% in size
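Compound inhibition of the preformed complex between 50 nM HP1-beta and 50 nM biotinylated H3K9me3 peptide was read by AlphaScreen. Buffer was PBS pH 7.4 with 0.01% Tween-20. Incubations ran 30 min at room temperature, with 10 ug/mL donor/acceptor beads.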
G9a block: blocks human histone lysine methyltransferase G9a | Q96KQ7 | 8.8% of 350,000 active | G9a H3K9 monomethylation, AlphaScreen, 2 h | AID 504332 | Potency, µM (doses to about 102 µM), actives largely listed as inhibitors; also: nearly all actives have a fitted effect of over 75% in size
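Enzyme 20 nM + cpd, 15 min RT; add b-H3K9 pep 500 nM / SAM 20 uM; 2 h RT; anti-H3K9me1 Ab 0.5 ug/mL + SA donor / anti-rabbit acceptor beads 20 ug/mL each, 10 min; AlphaScreen read.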
VDR inhibitor: vitamin D3 receptor (human) inhibition; VDR-SRC2-3 peptide fluorescence polarization, 2 h; AID 504847; Potency, µM, actives largely listed as inhibitors; 0.93% of 400,000 active; P11473
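Two reagent solutions held at 4 deg C in the dark were dispensed, compounds pinned at 23 nl, and the mixture incubated 2 h at room temperature. Read-out: fluorescence polarization of VDR–SRC2-3 peptide binding.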
JMJD2A Tudor inh: JMJD2A Tudor domain (human) inhibition. AID 504339. O75164. AlphaScreen JMJD2A-Tudor / H3K4me3 peptide binding. 4.4% of 390,000 active. Potency, µM (doses to about 114 µM), actives largely listed as inhibitors; also: nearly all actives have a fitted effect of over 50% in size
PLK1 PBD inh: inhibitors of human PLK1 polo-box domain binding; P53350; Plk1 PBD binding of FITC phosphopeptide, fluorescence polarization; Potency, µM, most hits filed as inhibitors; 2.8% of 360,000 active; AID 720504; also: series mostly up to about 57 µM; nearly all actives have a fitted effect of over 65% in size
Each line names hits and unclear results; the compound was inactive in the other large screens; ! = repeats disagree. Only some compounds are listed: those with a hit (about 11% of all), similar ones and a draw of the others. Calls follow the shape of the dose curve; as a rule, active = well fitted curve in the direction sought with a large enough effect; inconclusive = small, poorly fitted or top-dose-only effect, or another doubt; inactive = no such curve, though single readings can be large; an effect the other way counts as inactive or inconclusive.

CCOc1cccc(C(=O)NC(=S)NCc2cccnc2)c1	none
CCN(CC)CCNC(=O)c1ccc(NC(=O)c2ccc(Cl)c(S(=O)(=O)Nc3ccccc3OC)c2)cc1	G9a block 50µM (no result: HP1b chromo inh, VDR inhibitor, JMJD2A Tudor inh, PLK1 PBD inh)
Cn1c(SCc2ccccc2)nnc1-c1cnccn1	none (no result: G9a block)
NS(=O)(=O)c1ccc(NC(=S)NCc2ccccc2)cc1	HP1b chromo inh inconclusive, G9a block 11µM, VDR inhibitor inconclusive, PLK1 PBD inh 12µM
COc1ccc(N2CCN(C(=O)c3ccc(Cl)c(S(=O)(=O)N4CCOCC4)c3)CC2)cc1	none (no result: BAZ2B block, G9a block)
Cc1cc(C)nc(NS(=O)(=O)c2ccc(NS(=O)(=O)c3ccccc3)cc2)n1	BAZ2B block inconclusive
CC(=O)Nc1nnc(-c2ccccn2)o1	BAZ2B block inconclusive, G9a block 28µM, VDR inhibitor inconclusive, JMJD2A Tudor inh inconclusive
CC(C)=CCC1=C(OCC(=O)O)C(=O)c2ccccc2C1=O	G9a block inconclusive, VDR inhibitor inconclusive, PLK1 PBD inh 30µM
COC(=O)c1ccc(COc2ccccc2/C=C(\C#N)C(=O)Nc2c(C)cc(C)cc2C)cc1	none
CNc1ncncc1-c1ccccc1OC	none (no result: BAZ2B block, HP1b chromo inh, G9a block, JMJD2A Tudor inh, PLK1 PBD inh)
COc1cccc(/C=N/Nc2snc(SC)c2C#N)c1O	G9a block 50µM
Cn1c(-c2ccc(C(C)(C)C)cc2)n[nH]c1=S	G9a block 2µM, JMJD2A Tudor inh 22µM
CC1=NN(c2ccc([N+](=O)[O-])cc2)C(=O)/C1=C\N(C)C	BAZ2B block inconclusive, G9a block 10µM, VDR inhibitor inconclusive
CC(C(=O)Nc1ccccc1F)N1CCN(S(=O)(=O)c2ccc(C(F)(F)F)cc2)CC1 (stereo not drawn)	none
O=C(NC(=S)Nc1cccc2c(O)cccc12)c1ccccc1[N+](=O)[O-]	G9a block inconclusive
COc1ccc2cc(C3(C)NC(=O)N(CC(=O)N4CCCCC4)C3=O)ccc2c1 (stereo not drawn)	none (no result: BAZ2B block, G9a block)
O=C(CN1CCN(S(=O)(=O)c2ccc(Cl)cc2)CC1)Nc1ccc2c(c1)OCCO2	G9a block 50µM
COc1cc(NS(=O)(=O)c2ccc(C)cc2)c2ncccc2c1	none
NC(=O)NN=C1CCN2CCCc3cccc1c32	none (no result: BAZ2B block, HP1b chromo inh, G9a block, VDR inhibitor, JMJD2A Tudor inh)
Cc1ccc(/C=N/Nc2nc(C(C)(C)C)cs2)o1	BAZ2B block 44.7µM, HP1b chromo inh inconclusive, G9a block 10µM, VDR inhibitor inconclusive, JMJD2A Tudor inh 44.7µM, PLK1 PBD inh inconclusive
Oc1nc(Nc2ccc(Cl)cc2Cl)sc1/C=C1\C=Nc2ccccc21	BAZ2B block inconclusive, HP1b chromo inh inconclusive, G9a block 4.5µM, JMJD2A Tudor inh inconclusive
Cc1cc(C)cc(S(=O)(=O)N2CCN(c3nc(-c4cccs4)nc4ccccc34)CC2)c1	none (no result: BAZ2B block, G9a block, PLK1 PBD inh)
CCOC(=O)CSc1cn2c(n1)CCC2	G9a block 10µM
Cc1ccc(CNC(=O)c2ccc3c(c2)CCN3S(=O)(=O)c2ccccc2)cc1	G9a block 5.6µM (no result: PLK1 PBD inh)
O=[N+]([O-])c1cccc(-c2nc(-c3ccccc3)no2)c1	PLK1 PBD inh 19µM (no result: G9a block)
CC(=O)c1cccc(OCc2cc(C(=O)N(C)CCc3ccccn3)no2)c1	none
Cc1ccc2nc(N3C(=O)C(O)=C(C(=O)c4ccc(C)o4)C3c3ccc(O)cc3)sc2c1 (stereo not drawn)	BAZ2B block inconclusive, G9a block inconclusive, VDR inhibitor inconclusive, PLK1 PBD inh inconclusive
COc1ccc(CCNCCN2CCOCC2)cc1	BAZ2B block 25µM, HP1b chromo inh inconclusive, G9a block 3.5µM, JMJD2A Tudor inh 20µM
COc1ccc2c(c1)C(c1ccccc1OC)CC(=O)O2 (stereo not drawn)	G9a block 35µM, VDR inhibitor inconclusive (no result: BAZ2B block, HP1b chromo inh, JMJD2A Tudor inh, PLK1 PBD inh)
C/C(N)=C(/C#N)C(=O)COC(=O)c1ccc(O)cc1	none
Cc1[nH]c(=S)c(C#N)c(C)c1C(=O)Nc1ccccc1	HP1b chromo inh inconclusive, G9a block 1.26µM, JMJD2A Tudor inh 8.91µM, PLK1 PBD inh inconclusive
Cc1ccc(Oc2c(C(F)(F)F)oc3c(CN4CCC(C)CC4)c(O)ccc3c2=O)cc1	none (no result: PLK1 PBD inh)
C[C@H](CO)N1C[C@H](C)[C@@H](CN(C)S(=O)(=O)c2ccc(F)cc2)Oc2ccc(NC(=O)C3CCCCC3)cc2C1=O	none (no result: BAZ2B block, G9a block)
CCn1nc(C(=O)OCC(=O)Nc2nc(-c3ccc(OC)cc3)cs2)c2ccccc2c1=O	G9a block inconclusive, PLK1 PBD inh 27µM
COc1ccc(C2Nc3ccccc3C(=O)N2CC(C)(C)C)cc1COc1ccc(NC(C)=O)cc1 (stereo not drawn)	JMJD2A Tudor inh 56µM (no result: BAZ2B block, HP1b chromo inh, G9a block, VDR inhibitor, PLK1 PBD inh)
O=C(O)C(Cc1ccccc1)N1C(=O)/C(=C/c2ccccc2)SC1=S (stereo not drawn)	BAZ2B block inconclusive, G9a block inconclusive, VDR inhibitor inconclusive, JMJD2A Tudor inh inconclusive, PLK1 PBD inh inconclusive
Cc1c(NN=C(C#N)C#N)c(=O)n(-c2ccccc2)n1C	G9a block 10µM
Cc1ccc(OC(=O)CCC(=O)Nc2ccc(C)c(C)c2)cc1	none (no result: BAZ2B block, G9a block)
O=C(O)CC1c2ccccc2C=Cc2ccccc21	none
O=C(c1cnccn1)N1CCC2(CC1)CN(Cc1ccccc1)C2	none (no result: BAZ2B block, HP1b chromo inh, JMJD2A Tudor inh, PLK1 PBD inh)
Cc1ccc(CN(C(=O)c2ccc(Cl)c([N+](=O)[O-])c2)C2CCS(=O)(=O)C2)o1 (stereo not drawn)	JMJD2A Tudor inh inconclusive, PLK1 PBD inh 23.8µM
O=[N+]([O-])c1ccc(C[n+]2ccc(Cc3ccccc3)cc2)cc1	G9a block 12.6µM
CC(=O)c1nnn(-c2cccc([N+](=O)[O-])c2)c1C	G9a block inconclusive
Cn1cccc1C(=O)N1CCC2(CC1)CCN(c1ncccn1)CC2	none (no result: BAZ2B block, HP1b chromo inh, JMJD2A Tudor inh, PLK1 PBD inh)
